Among all 360,000 compounds or so, about 16,000 (4.4%) were called active. Not shown: some 9% with an inconclusive outcome. Calls follow the shape of the dose curve; as a rule, active = well fitted inhibition curve with a large enough effect; inconclusive = small, poorly fitted or top-dose-only effect; inactive = no such curve, though single readings can be large or run the other way. This excerpt belongs to a sample that is enriched for actives.
target: Bromodomain adjacent to zinc finger domain protein 2B (Homo sapiens) (UniProt Q9UIF8); test: qHTS Assay for Inhibitors of BAZ2B; conditions: AlphaScreen BAZ2B-H3K14Ac peptide displacement; series mostly up to 114 µM; also: nearly all actives have a fitted effect of over 60% in size
Sequence (Q9UIF8 whole entry, looked up, the tested form may be a part): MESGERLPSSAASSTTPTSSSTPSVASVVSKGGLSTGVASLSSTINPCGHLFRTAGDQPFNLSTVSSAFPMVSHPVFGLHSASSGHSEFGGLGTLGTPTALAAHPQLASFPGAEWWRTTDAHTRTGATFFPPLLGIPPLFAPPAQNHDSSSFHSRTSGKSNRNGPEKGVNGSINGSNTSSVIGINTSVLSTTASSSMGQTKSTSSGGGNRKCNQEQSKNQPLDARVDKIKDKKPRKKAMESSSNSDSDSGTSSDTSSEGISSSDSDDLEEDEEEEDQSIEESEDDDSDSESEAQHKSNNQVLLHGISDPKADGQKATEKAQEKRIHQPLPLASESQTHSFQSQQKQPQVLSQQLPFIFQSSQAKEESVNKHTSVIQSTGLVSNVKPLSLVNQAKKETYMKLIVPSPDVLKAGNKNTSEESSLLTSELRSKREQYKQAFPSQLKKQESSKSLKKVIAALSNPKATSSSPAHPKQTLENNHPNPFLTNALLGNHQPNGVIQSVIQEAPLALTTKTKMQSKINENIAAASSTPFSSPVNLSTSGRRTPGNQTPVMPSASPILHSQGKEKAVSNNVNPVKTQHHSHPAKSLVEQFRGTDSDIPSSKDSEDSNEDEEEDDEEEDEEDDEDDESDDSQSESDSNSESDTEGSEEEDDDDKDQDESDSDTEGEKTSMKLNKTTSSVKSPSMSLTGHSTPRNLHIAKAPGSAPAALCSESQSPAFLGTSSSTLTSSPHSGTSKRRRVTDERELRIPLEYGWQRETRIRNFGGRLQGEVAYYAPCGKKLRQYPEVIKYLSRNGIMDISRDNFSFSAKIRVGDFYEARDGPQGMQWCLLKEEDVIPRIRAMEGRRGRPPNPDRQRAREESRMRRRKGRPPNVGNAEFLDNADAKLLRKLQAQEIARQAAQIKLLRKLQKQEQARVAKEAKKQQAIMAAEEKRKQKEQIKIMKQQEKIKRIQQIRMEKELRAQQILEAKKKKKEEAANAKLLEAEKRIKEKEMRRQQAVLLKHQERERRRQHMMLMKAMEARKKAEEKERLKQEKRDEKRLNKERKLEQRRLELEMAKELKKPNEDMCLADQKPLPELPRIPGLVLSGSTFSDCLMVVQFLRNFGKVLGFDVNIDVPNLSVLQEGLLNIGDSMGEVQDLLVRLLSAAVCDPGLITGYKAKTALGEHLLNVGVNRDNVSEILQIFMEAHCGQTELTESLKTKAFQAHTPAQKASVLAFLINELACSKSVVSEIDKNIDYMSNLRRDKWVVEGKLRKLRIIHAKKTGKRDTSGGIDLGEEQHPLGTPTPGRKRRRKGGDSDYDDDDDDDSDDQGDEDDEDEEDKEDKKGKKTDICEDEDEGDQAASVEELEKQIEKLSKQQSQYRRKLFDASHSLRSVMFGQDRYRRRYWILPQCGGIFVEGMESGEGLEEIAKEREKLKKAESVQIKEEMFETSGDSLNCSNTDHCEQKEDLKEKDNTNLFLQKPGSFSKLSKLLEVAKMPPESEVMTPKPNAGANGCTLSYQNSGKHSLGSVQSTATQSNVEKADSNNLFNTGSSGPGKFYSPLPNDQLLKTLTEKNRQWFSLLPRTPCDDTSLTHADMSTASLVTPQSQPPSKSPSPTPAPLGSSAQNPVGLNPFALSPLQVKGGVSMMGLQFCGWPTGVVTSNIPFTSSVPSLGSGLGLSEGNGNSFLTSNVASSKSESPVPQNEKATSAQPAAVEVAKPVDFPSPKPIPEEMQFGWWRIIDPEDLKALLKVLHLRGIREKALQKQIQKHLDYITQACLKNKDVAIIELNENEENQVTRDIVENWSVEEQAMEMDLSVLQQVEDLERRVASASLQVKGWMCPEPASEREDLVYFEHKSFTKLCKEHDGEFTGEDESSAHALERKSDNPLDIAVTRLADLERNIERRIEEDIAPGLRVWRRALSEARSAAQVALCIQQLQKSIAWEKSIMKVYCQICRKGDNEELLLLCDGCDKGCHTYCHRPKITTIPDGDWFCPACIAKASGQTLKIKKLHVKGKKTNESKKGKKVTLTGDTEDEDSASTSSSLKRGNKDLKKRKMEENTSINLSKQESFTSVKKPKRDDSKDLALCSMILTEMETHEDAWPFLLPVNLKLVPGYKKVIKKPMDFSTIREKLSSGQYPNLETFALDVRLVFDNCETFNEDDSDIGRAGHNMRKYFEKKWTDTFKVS
Procedure, shortened: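 Compounds, titrated to a top concentration of 110 uM, were incubated 30 min at room temperature with preformed BAZ2B/acetyl-K14 H3 peptide complex (50 nM each). Proximity signal was measured by AlphaScreen after 20 min with beads.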
Potency is read from the fitted curve at half-maximal effect.

Potency, active:
CCS(=O)(=O)C1=NSC2=NC(=O)/C(=C\c3ccc(OS(=O)(=O)c4ccccc4)cc3)C(=N)N21 56.2 µM
Cc1cccc(Cn2cnc3c(N)c(C)c(C)cc32)c1 56.2 µM
Nc1ccc(Nc2cc(O)c3ncccc3c2)cc1 7.08 µM
COc1ccccc1N(CC(=O)N/N=C(\C)c1ccccc1O)S(=O)(=O)c1ccc(C)cc1 50.1 µM
CCCCCCC(=O)Nc1nc(C)c(-c2csc(Nc3cccc(OC)c3)n2)s1 50.1 µM
CCOC(=O)C1=C(c2ccc(OC)cc2)C(=O)c2ccccc2C1=O 20 µM
Cc1csc(NC(=O)CN2CCCCCC2)n1 50.1 µM
Cc1ccc(C(=O)NNc2ncnc3ccccc23)cc1 56.2 µM
O=S(=O)(c1ccc(F)cc1)N1CCN(Cc2ccccc2C(F)(F)F)CC1 28.2 µM
COc1ccc(C2C(C(C)=O)=C(O)C(=O)N2CCc2c[nH]c3ccccc23)cc1 (configuration not stated) 56.2 µM
O=C(Nc1ccccc1)c1nnsc1S(=O)(=O)c1ccc(Cl)cc1 44.7 µM
c1ccc(C2c3[nH]c4ccccc4c3CCN2Cc2cccn2-c2cccnc2)nc1 (configuration not stated) 31.6 µM
Oc1ccc(CNc2ccccc2O)cc1 44.7 µM

Potency, inactive:
Cc1ccccc1Cn1nc(C)c(NC(=O)c2cc(-c3ccc(F)cc3)on2)c1C
COc1ccc(OC)c(CNC(=O)Cn2nc(C)c3c(C)n(-c4ccccc4)nc3c2=O)c1
O=C(NCCCc1ccccc1)c1ccc2c(c1)sc1nc(-c3ccc(F)cc3)cn12
Cc1ccc(NC(=O)CSc2nc3ccccc3c3nc(CCn4cncc4C)nn23)cc1F
O=C(COC(=O)c1ccccc1SCC(=O)N1CCCC1)Nc1ccccc1OC(F)F
OC(CNCc1ccc2c(c1)OCO2)COc1ccccc1 (configuration not stated)
CCOc1c(CNCc2ccc(C(=O)O)cc2)cccc1OC
CCOc1ccccc1NC(=O)CN1CCCN(Cc2cccc(Cl)c2)S1(=O)=O
COc1ccc(OC)c(-c2nc(C(N)=O)c3c(n2)n(-c2ccc4c(c2)OCO4)c(=O)n3C)c1
CCn1nc(C(=O)Nc2ccc(N3CCOCC3)cc2)c2ccccc2c1=O
COc1ccc(-c2nc3sc(CCNS(=O)(=O)c4ccc(F)c(C)c4)c(C)n3n2)cc1
CN(C)c1nc(-c2cccnc2)nc(-c2ccc(Cl)cc2)c1C#N
O=C(CCn1ccc2cc(S(=O)(=O)N3CCCC3)ccc21)NCc1cccc(Cl)c1
Brc1ccc(OCCn2ccnc2)cc1
O=C1c2ccccc2C(=O)C1c1ccccc1F
COc1ccccc1CN1CCC(CNC(=O)c2cnn(-c3ccccc3Cl)c2C2CCN(C(=O)OC(C)(C)C)CC2)CC1
CCC(=O)Nc1ccc(C(=O)N2CCN(C(=O)c3ccco3)CC2)cc1
Cc1ccc(NC(=O)CSc2cccc3cccnc23)c(C)c1
CCOc1c(OC)cc(C2C(C#N)=C(N)Oc3n[nH]c(-c4ccncc4)c32)cc1OC (configuration not stated)
Cc1nc(Nc2ccc3c(c2)OCCO3)c2nnn(Cc3ccccc3Cl)c2n1
O=C(CN1CCCC1)N1CCN(c2ccccc2)CC1
Cc1ccc(NC(=O)c2nc[nH]c2C(=O)N[C@@H](CCCCNC(=O)OC(C)(C)C)C(=O)OC(C)(C)C)cc1
CN1OC(COC(=O)c2ccc(Cl)cc2)CC1c1ccccc1 (configuration not stated)
COc1ccc(Nc2ncc(F)c(N3CCOCC3)n2)cc1
CN(CC(=O)Nc1ccccc1F)S(=O)(=O)c1ccc2c(c1)c(=O)n(C)c(=O)n2C
Cc1ccc2oc3c(c(=O)c2c1)C(c1ccc([N+](=O)[O-])cc1)N(CCCN1CCOCC1)C3=O (configuration not stated)
CCCn1c(NCc2ccccc2F)nc2ccccc21
CCN1CCc2nc3sc(C(=O)Nc4ccccc4OC(F)(F)F)c(N)c3cc2C1
CC1CN(C(=O)N2CCC(C(=O)NCc3cccs3)CC2)c2ccccc2O1 (configuration not stated)
COc1ccc(C(=O)C2CCCN(Cc3ccc4nonc4c3)C2)c(C)c1 (configuration not stated)
COc1ccc(CCNC(=O)c2cnc3sc(N4CCCCCC4)nn3c2=O)cc1OC
Cc1cccc(C(CC(=O)NCC2(c3ccccc3)CCCC2)c2ccccc2)c1O (configuration not stated)
Cc1c(Cl)cccc1NC(=O)CCS(=O)(=O)c1ccc2c(c1)oc(=O)n2C
Cc1c(C(=O)Nc2cccc(Cl)c2)oc2ccc(S(=O)(=O)N3CCOCC3)cc12
OCc1cnc(SCc2ccc(F)cc2)n1Cc1ccc(F)cc1
O=C(Nc1ccccc1Cl)N1CCC(CN2CCCC2)CC1
Cc1cc(C(=O)CSc2nc(N)cc(=O)[nH]2)c(C)n1Cc1ccco1
CCOc1ccc(NC(=O)c2c(NCc3cccc(OC)c3OC)sc3c2CCC3)cc1
CCCCC(=O)OC1=CN(Cc2ccccc2)S(=O)(=O)c2ccccc21
Cc1cccc2c(=O)cc(CSc3ccccc3NC(=O)C(C)C)[nH]c12
COCn1c(COc2ccccc2)nc2ccccc21
CN(c1ccccc1)c1ccc(/C=c2\s/c(=C(/C#N)C(=O)C(C)(C)C)n(Cc3ccco3)c2=O)cc1
COc1ccc(CNC(=O)Cc2ccc(-c3ccccc3)cc2)cc1OC
Cc1ccc(CNC(=O)c2c(O)nc3c(C)cccn3c2=O)cc1
Cc1ccccc1CNC(=O)C1CCCN(S(=O)(=O)N(C)c2ccc(F)cc2)C1 (configuration not stated)
CC(=O)c1ccc(NC(=O)c2nc(-c3ccc(C)cc3)n3c2CCCCC3)cc1
NS(=O)(=O)c1ccc(CNC(=O)c2cnccn2)cc1
CCOc1cc(CNn2c(C)nnc2SCC(=O)NC(C)(C)C)ccc1OCC(=O)NC(C)(C)C
O=C(Nc1ccc2nc(SCC(=O)N3CCc4ccccc43)sc2c1)c1ccccc1F
